The campaign covered roughly 360,000 compounds. About 160 (0.044%) were called active. No stated cut-off is given here; in the data, active means survival enhancement above about 18%; inactive means the rest. This excerpt belongs to a sample that is enriched for actives.
test: enhancers of single-cell hiPSC survival, primary screen, ATPlite luminescence (AID 602274); conditions: at 20 µM, hits give high values, 100% = ROCK inhibitor wells, 0% = DMSO;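 further: cells exposed to compounds for 16 hours before the ATP read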

| Compound | survival enhancement |
| --- | --- |
| Cc1ccc2c(c1)nnc1nnc(SCC(=O)O)n12 | -0.2% (inactive) |
| CN(C)S(=O)(=O)c1ccc(N2CCCC2)c(C(=O)Nc2ccc(Br)cc2F)c1 | -0.6% (inactive) |
| CCCCN1C(=O)CC(N2CCOCC2)C1=O (configuration not stated) | 1.8% (inactive) |
| C=CCn1nc(-c2ccccc2)c2c(C)onc2c1=O | 0.6% (inactive) |
| O=C(O)c1ccc(-n2cccc2)cc1O | -3.7% (inactive) |
| Cc1ccc(S(=O)(=O)N2CCN(C(=O)COC(=O)/C=C/c3cccc(Cl)c3)CC2)c(C)c1 | -0.9% (inactive) |
| CCc1nc2ccc(C(=O)N3CCN(S(=O)(=O)CC)CC3)cn2c1N(C=O)CCC(C)C | 0.9% (inactive) |
| CC1(C(=O)NCCc2c[nH]c3ccccc23)C=CC2(CCCCC2)N1C(=O)c1ccccc1 (configuration not stated) | -0.6% (inactive) |
| Cc1ccc(OS(=O)Nc2cccc3nccnc23)cc1 (configuration not stated) | 1.2% (inactive) |
| Cn1c(=O)c2c(nc(Br)n2CCSc2nc3ccccc3o2)n(C)c1=O | 1.6% (inactive) |
| COc1ccc(C(=O)NNC(=O)c2cnccn2)cc1[N+](=O)[O-] | -1.9% (inactive) |
| O=C(Nc1ccccc1-c1ccccc1)c1ccccc1[N+](=O)[O-] | 0.6% (inactive) |
| COc1ccc2c(c1)cc1n2CCN=C1NN | 3% (inactive) |
| O=c1[nH]cccc1-c1nc2ccccc2n1Cc1ccc(Cl)cc1 | 1.9% (inactive) |
| CC(=O)NNC1=Nc2ccccc2N(C)C(C)C1 (configuration not stated) | -0.5% (inactive) |
| CCOc1ncccc1C(=O)Nc1ccc2c(c1)OCCO2 | 0.1% (inactive) |
| C=CC(COCc1ccccc1)N(CC(=O)OC)S(=O)(=O)c1cc(Br)ccc1OC (configuration not stated) | -0.4% (inactive) |
| COC(=O)C(C)Sc1ccc2nnc(-c3cccc(F)c3)n2n1 (configuration not stated) | 1.5% (inactive) |
| CCCCN(C(=O)c1ccc2ccccc2c1)c1c(N)n(CCCC)c(=O)[nH]c1=O | -0.4% (inactive) |
| O=C(CCc1[nH]c2ccccc2c1Sc1ccccc1)N(CCO)CCO | -1% (inactive) |
| CCCOC(=O)CC1C(=O)NCCN1Cc1ccc(F)cc1 (configuration not stated) | 0.4% (inactive) |
| N#C/C(=C(\O)CCl)c1nnc2n1CCCCC2 | 2.8% (inactive) |
| Cc1c(C=O)c2ccccn2c1C(=O)c1ccncc1 | 0.1% (inactive) |

| Compound | survival enhancement |
| --- | --- |
| COc1ccc2c(c1)c(=O)c(C(=O)c1ccc(Cl)cc1)cn2CC(=O)Nc1ccc(F)cc1 | 35.8% (active) |
| COC(=O)C1=C(Nc2ccc(C)cc2)C=C(C)C(C(=O)OC)C1c1ccc(F)cc1 (configuration not stated) | -0.6% (inactive) |
| O=C(Nc1cccc2cccnc12)c1ccc2sc([C@H]3C[C@H](O)[C@@H](CO)O3)nc2c1 | -1.8% (inactive) |
| COc1ccc(Cl)cc1NC(=O)[C@@H]1CCCN1C(=O)c1cccs1 | 1.2% (inactive) |
| N#Cc1ccccc1Sc1ccccc1C(=O)OCC(=O)NC1CCCCC1 | 1% (inactive) |
| COCCNC(=S)c1ccc(OC)cc1 | 5.9% (inactive) |
| O=C(COC(=O)Cn1cnc2ccccc2c1=O)NCC12CC3CC(CC(C3)C1)C2 | -0.2% (inactive) |
| COC(=O)c1ccc(CN2CCCC(C(=O)Nc3cccc(-n4cnnn4)c3)C2)cc1 (configuration not stated) | 0.6% (inactive) |
| Cc1ccc(NC(=O)c2cnc(SCC(=O)NCC3CCCO3)n(C)c2=O)cc1 (configuration not stated) | 1.7% (inactive) |
| COc1cc(CO)c(C2(CO)CCCC2)cc1OC | 3.1% (inactive) |
| O=S(=O)(/N=C(/Nc1ccccc1)c1ccccc1)c1cccs1 | 4% (inactive) |
| COC(=O)C1=C(C)N(C)C(=S)NC1c1cc(OC)ccc1OC (configuration not stated) | -1.1% (inactive) |
| CCCNc1c(N)c(=O)c1=O | -0.6% (inactive) |
| CCN(CC)C(=O)Oc1ccc(OC(=O)N(CC)CC)cc1 | -2.3% (inactive) |
| CN(C)c1ccnc(Oc2ccc(F)cc2)c1C#N | 1.8% (inactive) |
| COC(=O)C1NN=C(C(=O)c2ccc(Br)cc2)C1c1cccc(Br)c1 (configuration not stated) | 2.6% (inactive) |
| C=CCSc1nc(Cc2ccc(Cl)cc2)nc2ccccc12 | -1.7% (inactive) |
| Nc1[nH]c(=S)nc2nc(-c3ccccc3)c(-c3ccccc3)nc12 | -2% (inactive) |
| CC(C)(C)NC(=O)Cn1nnc(-c2ccccc2Cl)n1 | 1% (inactive) |
| O=C(Nc1ccc(N2CCOCC2)nc1)c1c(F)cccc1F | -0.6% (inactive) |
| C/C(=N\Nc1cccc(C(=O)O)c1)c1ccc2c(c1)Nc1ccccc1S2 | -0.6% (inactive) |
| CC(=O)Nc1ccccc1C(=O)C(=O)Nc1ccc(F)cc1 | 3.3% (inactive) |
| COC(=O)CCSc1cc([N+](=O)[O-])cc2c1c(C1OCCS1)nn2-c1ccccc1 (configuration not stated) | 19.1% (active) |

| Compound | survival enhancement |
| --- | --- |
| CCc1nc2ccc(C(=O)Nc3cccc(OC)c3)cn2c1N(CCC(C)C)CCN(C)C | -0.8% (inactive) |
| CN(Cc1ccc(C(F)(F)F)cc1)C(=O)[C@H]1O[C@@H](n2cnc3c(N)ncnc32)[C@H](O)[C@@H]1O | 20.3% (active) |
| O=C(Nc1ccncc1)c1ccccc1[N+](=O)[O-] | 28.4% (active) |
| CN1C(=O)[C@H]2[C@@H](C3CC3)N3C(=O)CN(Cc4ccccc4)C(=O)[C@@]3(C)[C@H]2C1=O | -2.2% (inactive) |
| C[C@H]1CN([C@@H](C)CO)C(=O)c2cc(Br)cnc2O[C@H]1CN(C)S(=O)(=O)c1cccs1 | 3.8% (inactive) |
| COc1ccc(N2C(=O)/C(=C\c3ccco3)N=C2SCC(N)=O)cc1Cl | -1.3% (inactive) |
| C1=C(N2CCOCC2)/C(=C/c2nc3ccccc3[nH]2)CC1 | 3.5% (inactive) |
| CC(C)(C)C(=O)NCCCNc1ccc([N+](=O)[O-])cc1 | -0.5% (inactive) |
| Cc1cccc(-n2c(SCC(N)=O)nc3c(c2=O)C2(CCCCC2)Cc2ccccc2-3)c1 | -2.5% (inactive) |
| CCCCSc1nnc2c(n1)OC=Nc1ccccc1-2 | 1% (inactive) |
| Cc1ccc(CCN2CC(C(=O)NCCc3ccccc3)CC2=O)cc1 (configuration not stated) | 0.1% (inactive) |
| O=C(c1cccs1)N1C[C@H](n2cc(C3CC3)nn2)[C@@H](O)C[C@@H]1c1ccccc1 | -0.3% (inactive) |
| O=C(Nc1ccc(OC(F)(F)F)cc1)c1ccc2c(c1)no[n+]2[O-] | -0.6% (inactive) |
| CC(C)CCOc1ccc(C(=O)Nc2cc(S(=O)(=O)N3CCOCC3)ccc2N2CCOCC2)cc1 | -2.4% (inactive) |
| COc1ccc(S(=O)(=O)N(CCCN2CCCC2=O)Cc2cc3c(C)ccc(C)c3[nH]c2=O)cc1 | -2.2% (inactive) |
| O=[n+]1c2c(n([O-])c3cc(Br)ccc31)CCC2 | 3.1% (inactive) |
| C=CCc1cccc2cc(C(=O)NC3CCCC3)c(=O)oc12 | 0.2% (inactive) |
| COc1ccccc1NC(=O)C(C)OC(=O)CC1CCCC1 (configuration not stated) | -0.5% (inactive) |
| COc1ccc(C(C(=O)NCc2ccccc2)N(Cc2cccs2)C(=O)c2cnccn2)cc1 (configuration not stated) | 6.6% (inactive) |
| Cc1nc(C(F)(F)F)ccc1C(=O)N1CCC1(C)C(=O)NS(=O)(=O)c1ccc(F)cc1F (configuration not stated) | -1.2% (inactive) |
| Cc1nc2ccc(N)nc2nc1C | -2% (inactive) |
| C=CCOc1ccc(C2/C(=C(\O)c3c(C)[nH]c(C(=O)OC)c3C)C(=O)C(=O)N2CCN(C)C)cc1 (configuration not stated) | 3.5% (inactive) |
| O=C(Nc1ccncc1)c1c(F)cccc1F | 39.6% (active) |

| Compound | survival enhancement |
| --- | --- |
| Cc1ccccc1N1CCN(Cc2nc(Cc3ccccc3F)no2)CC1 | -0.1% (inactive) |
| Cc1c(S(=O)(=O)N2CC(C)CC(C)C2)c(=O)n(C)c(=O)n1C (configuration not stated) | -0.4% (inactive) |
| CCCS(=O)(=O)Nc1c(C(=O)O)[nH]c2ccccc12 | 0.3% (inactive) |
| O=C(c1ccc(F)cc1)c1cn(Cc2ccc(F)cc2)c2cc3c(cc2c1=O)OCCO3 | -1.1% (inactive) |
| O=C(NCC(c1ccco1)N1CCc2ccccc2C1)c1ccccc1Cl (configuration not stated) | -0.3% (inactive) |
| N#C/C(=C/c1cccc([N+](=O)[O-])c1)c1nnc2n1CCCCC2 | 32.2% (active) |
| Cc1cccc([C@@H]2[C@@H]3C(=O)N(Cc4ccccc4)C(=O)[C@@H]3[C@]3(Cc4ccc(Cl)cc4)C(=O)N(c4cccc(Cl)c4)C(=O)N23)c1 | -0.6% (inactive) |
| CC1CCCCC1NC(=O)CCS(=O)(=O)c1cccc2nonc12 (configuration not stated) | 1.2% (inactive) |
| CCOc1ccc(OCC)c(-c2c(=O)n(OCc3ccc(Cl)cc3)c3ccccc3[n+]2[O-])c1 | 0% (inactive) |
| C=CCn1c(C23CC4CC(CC(C4)C2)C3)n[nH]c1=S | -0.3% (inactive) |
| CCCCN(CCCC)C(=O)CCS(=O)(=O)c1ccc2c(c1)n(C)c(=O)c(=O)n2C | 2.7% (inactive) |
| COc1ccccc1NC(=O)N1CCCC1C(=O)NCc1cccs1 (configuration not stated) | -0.5% (inactive) |
| O=C(O)c1ccc([N+](=O)[O-])cc1Sc1ccsc1 | 6.3% (inactive) |
| COc1ccccc1CCNC(=O)c1cnccn1 | 0.7% (inactive) |
| CCC(=O)c1ccc(OCC(O)CN2C(=O)NC(C)(C)C2=O)cc1 (configuration not stated) | 0.2% (inactive) |
| Cc1ccc(Cl)c(OCC(=O)N(C)CC(=O)Nc2ccc(N3CCOCC3)cc2)c1 | 0% (inactive) |
| CC(C)CCN1CCN(C/C=C/c2ccco2)CC1CCO (configuration not stated) | -0.4% (inactive) |
| COCc1cc(C)nc2sc3c(=O)n(-c4cccc5ccccc45)nnc3c12 | 4.5% (inactive) |
| COc1cccc(OC)c1C(=O)Nc1ccc(Cc2ccncc2)cc1 | 0.6% (inactive) |
| CC(/C=C/c1ccco1)=N/NC(=O)C1COc2ccccc2O1 (configuration not stated) | -0.2% (inactive) |
| Cc1nc2ccccc2nc(=O)c1NNc1ccc([N+](=O)[O-])cc1 | -1.5% (inactive) |
| Cc1ccccc1C(OCCN(C)C)C1CCCCC1 (configuration not stated) | -3.9% (inactive) |
| COc1ccc(-c2cc(C(F)(F)F)n3nc(C(=O)N4CCOCC4)c(Cl)c3n2)cc1 | 3.2% (inactive) |
